Structures are written as SMILES. The campaign covered roughly 2,300 compounds. About 1,000 (43%) were called active. No rule for the calls is given here. The set was probably picked from earlier hits. The list shows a part of the results. Results with a measured potency or affinity are listed apart.

This assay in a line: modified counter assay using GFP fluorescence, PhoP regulon inhibitor project, dose response (AID 1985). Conditions: S. Typhi, 4 h; series mostly up to 150 µM.
For `CC(C)c1ccc(N(C(=O)C(F)(F)F)C(C(=O)NC2CCCCC2)c2ccncc2)cc1` (stereo unspecified), the compound was called inactive.

For the compound `O=C(CN1CCCC1)Nc1ccc(-c2nc3cc(NC(=O)CN4CCCC4)ccc3o2)cc1`, the compound was called inactive.

For the compound `CC(=O)c1c(N2CCN(c3cccc(Cl)c3)CC2)nc(=S)n(-c2ccccc2)c1C`, the result was inactive.

Take `COc1cccc(NC(=O)CSc2nncn2-c2ccccn2)c1`: the result was inactive.

As to `COc1ccc(Nc2nc(-c3ccccc3)nc3ccccc23)cc1S(=O)(=O)N1CCOCC1`, the result was inactive.

Consider `COc1ccc(OC)c(CCNC(=O)CS(=O)(=O)Cc2nc(-c3ccccc3C)oc2C)c1`, for which the compound was called inactive.

Consider `COC(=O)c1ccc(Cn2c(O)c(N=NC(N)=S)c3ccccc32)o1`, for which the compound was called inactive.

Take `c1ccc(CSc2ccc(-c3cccs3)nn2)nc1`: the compound was classed as inactive.

Regarding `Cc1ccc2[nH]cc(CCNC(=O)c3cccnc3)c2c1`, the compound was called inactive.

As for `CCc1nnc(NC(=O)c2ccc(S(C)(=O)=O)cc2)s1`, the result was inactive.

`COc1ccc(-c2csc(N)n2)cc1F`: the compound was called inactive.

For the compound `O=C(Nc1ccc(Cc2ccncc2)cc1)c1cccs1`, the call was inactive.

As to `Cc1ccc(NC(=O)OCc2cccs2)cc1`, the call was inactive.

For `Cc1cc(C)cc(NC(=O)CSc2nnc(CNC(=O)c3cccs3)o2)c1`, the compound was called inactive.

For the compound `CC(C)(C)n1nc2c(c1NC(=O)c1cccs1)CS(=O)C2` (stereo unspecified), the result was inactive.

Regarding `Nc1nc(SCC(=O)N2CCCC2)[nH]c(=O)c1NC(=O)c1cccs1`, the call was inactive.

`CCc1ccc2c(c1)CCCN2C(=O)c1ccccc1C(=O)O`: the outcome was inactive.

Consider `CC1Cc2ccccc2N1S(=O)(=O)c1cccc(C(=O)N2CC(=O)Nc3ccccc32)c1` (stereo unspecified), for which the outcome was inactive.

On to `Cc1noc(C)c1CCC(=O)N1CCCC(CCC(=O)NCc2ccc(F)c(F)c2)C1` (stereo unspecified), for which the result was inactive.

`COc1ccc(NS(=O)(=O)c2cc(NC(=O)c3ccc(C)s3)ccc2N2CCOCC2)cc1`: the compound was called inactive.

With `CCCC(=O)c1c(NC)cc(C)oc1=O`, the result was inactive.

On to `CCOC(=O)C1=C(O)c2ccccc2C(=O)/C1=C\c1ccc(C)cc1`, for which the result was inactive.

As to `CCOc1cc(C2NC(=O)N(C)C(C)=C2[N+](=O)[O-])ccc1OC(C)=O` (stereo unspecified), the compound was called inactive.

In the case of `CCc1nc(N)nc(N)c1-c1ccc(Cl)cc1`, the result was inactive.

For `CCNc1nc(N)nc(Oc2ccc(OCCOc3ccc(Cl)cc3Cl)nn2)n1`, the compound was classed as inactive.

Take `NCCCCCc1nnc(SCc2ccc(Cl)cc2Cl)o1`: the compound was called inactive.

On to `COc1ccc(C2C(C#N)=C(N)Oc3n[nH]c(C)c32)cc1CSc1ccccn1` (stereo unspecified), for which the call was inactive.

As for `COc1ccc(CCNC2CCCCC2)cc1`, the call was inactive.

For `COc1ccc(OCC(=O)Nc2ccc3c(c2)nc(CCN2CCC(C)CC2)n3C)cc1`, the compound was called inactive.

Take `CCOC(=O)c1cccc(NC(=O)C2CCC(CNc3c(N4CCOCC4)c(=O)c3=O)CC2)c1` (stereo unspecified): the compound was classed as inactive.

As to `Cc1ccc(-c2c(C)n([O-])c3c([n+]2=O)CCCC3)o1`, the compound was called inactive.

Regarding `O=C(CCNC(=O)c1ccco1)Nc1cccc(Br)c1`, the outcome was inactive.

For the compound `O=C(CSc1ccc(Cl)cc1)c1ccco1`, the compound was classed as inactive.

On to `Cc1cc(Cl)ccc1OCCCC(=O)N1CCCc2ccccc21`, for which the outcome was inactive.

Take `OCCN1CCN(CCCN2c3ccccc3Sc3ccc(C(F)(F)F)cc32)CC1`: the outcome was inactive.

As to `CSc1ccc2c(c1)N(CCC1CCCCN1C)c1ccccc1S2` (stereo unspecified), the outcome was inactive.

As for `c1ccc2c(c1)OC(CCCN1CCCCC1)c1ccccc1S2` (stereo unspecified), the call was inactive.

For `c1ccc(-c2nc(NC3CC3)nc(-n3ccnc3)n2)cc1`, the outcome was inactive.

In the case of `COc1ccc(C2C(C(=O)NCc3cccnc3)c3ccccc3C(=O)N2C)cc1OC` (stereo unspecified), the compound was called inactive.

As to `c1ccc2cc3c(NCCN4CCOCC4)ccnc3cc2c1`, the compound was classed as inactive.

With `N#Cc1nc(Cc2ccccc2)oc1NCCN1CCOCC1`, the outcome was inactive.

As for `COC(=O)c1ccc(CSc2nc3ccccc3c(=O)n2-c2ccc(OC)c(OC)c2)o1`, the result was inactive.

Turning to `Cc1c(/C=N/NC(=O)c2ccc3c(c2)OCO3)cnn1C`, the compound was classed as inactive.

For the compound `COc1ccc(C(=O)O/N=C2\C(=O)N(C)c3ccccc32)cc1`, the outcome was inactive.

For the compound `O=C(Nc1ccc(N2CCOCC2)cc1)C1CCN(S(=O)(=O)c2ccccc2F)CC1`, the call was inactive.

As for `CCc1cccc2c(C=C(C#N)C#N)cn(CC(=O)N3CCCCCC3)c12`, the compound was called inactive.

Regarding `CCOC(=O)c1ccc(S(=O)(=O)N2CCN(CCC#N)CC2)cc1`, the compound was classed as inactive.

In the case of `CC(=O)NCc1ccc(C(=O)CCl)cc1`, the compound was called inactive.

For the compound `CN(C)[C@@H]1C(=O)C(C(N)=O)=C(O)[C@@]2(O)C(=O)C3=C(O)c4c(O)cccc4[C@@](C)(O)C3[C@H](O)C12` (stereo partly specified), the outcome was inactive.

For `O=C1c2c(O)ccc(O)c2C(=O)c2c(NCCNCCO)ccc(NCCNCCO)c21`, the compound was classed as inactive.

`C[C@@H](NC(=O)/C(C#N)=C/c1ccc(O)c(O)c1)c1ccccc1`: the result was inactive.

As to `Cc1nc2cc(C(=O)N3CCC4(CC3)OCCO4)ccc2n1-c1cccc(F)c1`, the result was inactive.

In the case of `COC(=O)C1=C(C)N(Cc2ccco2)C(=O)N[C@H]1c1ccc(Br)cc1`, the call was inactive.

As to `COC(=O)C1=C(C)N(CC2CC2)C(=O)N[C@H]1c1ccc(Br)cc1`, the result was inactive.

For the compound `COc1ccc2c(C(=O)CN(C)C3CCCCC3)c[nH]c2c1`, the result was inactive.

As to `COc1ccc(CC(=O)N(Cc2cc3cc(OC)ccc3[nH]c2=O)C(C)C)cc1`, the compound was called inactive.

Regarding `COC(=O)NNS(=O)(=O)c1ccc(C)cc1`, the outcome was inactive.

Regarding `N#CCC(=O)N/N=C/c1ccccc1Cl`, the compound was called inactive.

On to `Cc1cc([N+](=O)[O-])nn1CC(=O)Nc1cccc2nonc12`, for which the outcome was inactive.

On to `Cc1[nH]nc2c1C1(CCC3(CC1)OCCO3)C(C#N)=C(N)O2`, for which the call was inactive.

Regarding `NC(=O)COc1c(-c2ccco2)oc2ccccc2c1=O`, the result was inactive.

In the case of `O=C(NNC(=O)c1cccs1)c1ccc2ccccc2c1`, the result was inactive.

For the compound `COc1ccc(-c2noc(CCC(=O)Nc3cccc(C)c3)n2)cc1`, the outcome was inactive.

On to `CCOC(=O)c1cccc(NC(=O)c2cccs2)c1`, for which the compound was called inactive.

`COC(=O)c1ccc(NC(=S)NNC(=O)c2ccccc2)cc1`: the result was inactive.

As for `COc1ccc(-c2nc3ccc(C(=O)NCC(OC)OC)cc3nc2-c2ccc(OC)cc2)cc1`, the result was inactive.

`CCCOc1ccc(C2C(C(=O)c3ccc(C)o3)=C(O)C(=O)N2CCCn2ccnc2)cc1` (stereo unspecified): the call was inactive.

For the compound `Clc1ccc(-c2cc(C3CCNCC3)[nH]n2)c(Cl)c1`, the compound was called inactive.

Take `C=CCn1c(C)c(C(C)=O)c(SC)nc1=S`: the outcome was inactive.

Turning to `COc1ccc(CNC(=O)C(c2cccs2)N(C(=O)c2csnn2)C2CC2)cc1` (stereo unspecified), the result was inactive.

With `COCCN1C(=O)C(=O)/C(=C(/O)c2cccc(OC)c2)C1c1ccncc1` (stereo unspecified), the compound was classed as inactive.

Regarding `CCC1(CC)C(=O)NC(=O)NC1=Nc1cccc(OC)c1`, the result was inactive.

Take `CCC(=O)c1ccc(OCC(O)CNCCc2ccc(Cl)cc2)cc1` (stereo unspecified): the call was inactive.

As for `Cn1c(=O)cc(SCC(=O)N2CCN(C3CCCCC3)CC2)c2ccccc21`, the outcome was inactive.

With `Cn1c(C(O)c2ccccc2F)nc(Cl)c1Cl` (stereo unspecified), the outcome was inactive.

On to `CSc1ccccc1NC(=O)CN1CCCCC1C` (stereo unspecified), for which the compound was called inactive.

With `CNS(=O)(=O)c1cccc(C(=O)OCc2cc(=O)oc3c(C)c(O)ccc23)c1`, the outcome was inactive.

With `O=C(N/N=C/c1ccc(F)c(F)c1)c1cc2c(s1)-c1ccccc1CC2`, the call was inactive.

Turning to `CC(C)(C)Nc1nc(-c2ccccn2)nc2ccccc12`, the outcome was inactive.

With `CC(C)(C)NC(=O)/C=C/c1ccc(C(F)(F)F)cc1`, the compound was classed as inactive.

As to `COCCN1CC(=O)N2C(c3cccc(OC)c3)c3[nH]c4ccccc4c3C[C@H]2C1=O` (stereo partly specified), the result was inactive.

On to `Cc1ccc2c(c1)C1CN(C)CCC1N2C(=O)COc1ccccc1F` (stereo unspecified), for which the result was inactive.

For the compound `c1ccc(CN2CCC(N3CCN(Cc4ccc5c(c4)OCO5)CC3)CC2)cc1`, the compound was called inactive.

`c1ccc(CN2CCC(Nc3nc(-c4ccccc4)nc4ccccc34)CC2)cc1`: the compound was called inactive.

With `c1ccc(CN2CCC(Nc3nc(-c4cccs4)nc4ccccc34)CC2)cc1`, the result was inactive.

In the case of `CCOC(=O)c1cc(-c2ccc(F)cc2)n(CCC(=O)NC2CCN(Cc3ccccc3)CC2)c1C`, the compound was classed as inactive.

Regarding `Cc1cc2ccccc2c(=O)n1CC(=O)NCCC1=CCCCC1`, the result was inactive.

As for `Cc1ccccc1C(=O)c1cccn1CC(=O)NCCC1=CCCCC1`, the call was inactive.

In the case of `Clc1ccc(OCc2nc(-c3ccc(Br)o3)no2)cc1`, the compound was called inactive.

For `CN1CCN(c2ccccc2NC(=O)c2cc3c(s2)-c2ccccc2OC3)CC1`, the compound was classed as inactive.

In the case of `NCC/C=C1/c2ccccc2CSc2ccccc21`, the outcome was inactive.

In the case of `c1ccc2c(Nc3nnc(-c4ccncc4)s3)cccc2c1`, the compound was called inactive.

For `O=C(Nc1ccc(N2CCOCC2)cc1)c1ccc(S(=O)(=O)NCc2ccco2)cc1`, the result was inactive.

For `CCc1cccc(NC(=O)CSC2=NS(=O)(=O)c3ccccc32)c1`, the result was inactive.

On to `O=C(CNC(=O)Cn1ccc2ccccc2c1=O)NCCCN1CCCCCC1`, for which the call was inactive.

Regarding `O=C1CCCN1CCC1CCN(C2CC(=O)N(c3ccc(Cl)cc3)C2=O)CC1` (stereo unspecified), the result was inactive.

As to `CC(NCC(O)COCCC12CC3CC(CC(C3)C1)C2)c1ccccc1` (stereo unspecified), the compound was classed as inactive.

Consider `CS(=O)(=O)c1cnc2c(-c3ccsc3)cnn2c1N`, for which the compound was called inactive.

In the case of `O=C(CCSCc1ccccc1F)NCc1cccs1`, the compound was classed as inactive.

`CC(OC(=O)Cc1coc2cc3c(cc12)CCC3)C(=O)NCc1ccc2c(c1)OCO2` (stereo unspecified): the compound was classed as inactive.

With `COc1cc2[nH]c(=S)n(CC3CCCO3)c(=O)c2cc1OC` (stereo unspecified), the compound was called inactive.

On to `Cc1cn([C@H]2C[C@H](N=[N+]=[N-])[C@@H](CO)O2)c(=O)[nH]c1=O`, for which the compound was called inactive.

Consider `Cc1ccc(NC2OC(CO)C(O)C(O)C2O)cc1` (stereo unspecified), for which the compound was classed as inactive.

On to `O=C(COC(=O)CNC(=O)c1ccccc1)Nc1ccc(F)c([N+](=O)[O-])c1`, for which the call was inactive.

As for `Cc1[nH]nc2c1C(c1ccc(-c3ccccc3C#N)o1)C(C#N)=C(N)O2` (stereo unspecified), the compound was classed as inactive.

Turning to `O=C(NCc1cccs1)C(=O)NCC(c1ccco1)N1CCN(c2ccc(F)cc2)CC1` (stereo unspecified), the call was inactive.

In the case of `CCCN(CCC)CC(=O)Nc1cccc2c1OCO2`, the compound was called inactive.

For the compound `O=C(/C=C/c1ccccc1)NNC(=O)c1ccco1`, the result was inactive.

With `O=C(NC(=S)Nc1c(F)cc(F)cc1Br)c1ccc2c(c1)OCCO2`, the outcome was inactive.

Consider `O=C(/C=C/c1ccco1)NC(=S)Nc1cccc(-c2nc3ccccc3o2)c1`, for which the compound was called inactive.

In the case of `CC(=O)c1cccc(NC(=S)NNC(=O)c2ccco2)c1`, the result was inactive.

For the origin of these results see PubChem BioAssay AID1985 (Southern Research Specialized Biocontainment Screening …, 2009).
